Screens from PubChem BioAssay.
POLI inh = qHTS for Inhibitors of Polymerase Iota; 390,000 tested, 1% active; Potency, µM (top dose mostly 115 µM), without a hit: at the top dose activity, negative = inhibition, actives largely listed as inhibitors; Pol iota fluorescent replication assay, 10 min; DNA polymerase iota (Homo sapiens), Q9UNA4; AID 588590, 2011
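Pol iota at 10 nM preincubated 15 min with compounds at room temperature; reaction started with fluorescent substrate, 50 nM final. Fluorescence read kinetically at 0 and 10 min; buffer-only wells as negative control.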
WRN helicase inh = qHTS for Inhibitors of WRN Helicase; Bifunctional 3'-5' exonuclease/ATP-dependent helicase WRN (Homo sapiens), Q14191; AID 651768, 2012; Potency, µM (doses to about 114 µM), for the others: at the highest dose activity change, negative = inhibition, most hits filed as inhibitors; 360,000 tested, 0.46% active; WRN helicase unwinding, fluorescent forked duplex, kinetic; also: % is scaled to controls: 0 for no effect and ±100 for the full control effect; nearly all actives have a fitted effect of over 55% in size
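Kinetic fluorescence helicase assay: unwinding of a quenched forked DNA duplex (100 nM final) with 2 mM ATP final raises red fluorescence (525/598 nm). Compounds sat 15 min at room temperature with 20 nM WRN beforehand.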
FEN1 inh = qHTS Assay for the Inhibitors of Human Flap endonuclease 1 (FEN1) | Potency, µM (top dose mostly 114 µM), without a hit: at the top dose activity change, negative = inhibition, actives largely listed as inhibitors | 390,000 tested, 0.35% active | P39748 | Recombinant FEN1 flap cleavage, fluorescence, 15 min | AID 588795, 2011; also: % is scaled to controls: 0 for no effect and ±100 for the full control effect; nearly all actives have a fitted effect of over 65% in size
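In this screen, 50 nM flap DNA substrate was added to 10 nM FEN1 pretreated with compound for 15 min at room temperature; cleavage was followed with reads at 0 and 15 min, and Hill fitting gave concentration–response parameters.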
Pol eta inh = qHTS for Inhibitors of Polymerase Eta. recombinant Pol eta, fluorescent DNA replication assay. Potency, µM (titrated, usually from 114 µM), for inactives: at the highest dose activity change, negative = inhibition, usual class: inhibitors. 390,000 tested, 1.2% active. AID 588591, 2011; also: % is scaled to controls: 0 for no effect and ±100 for the full control effect
Target sequence (Q9Y253 whole entry, looked up): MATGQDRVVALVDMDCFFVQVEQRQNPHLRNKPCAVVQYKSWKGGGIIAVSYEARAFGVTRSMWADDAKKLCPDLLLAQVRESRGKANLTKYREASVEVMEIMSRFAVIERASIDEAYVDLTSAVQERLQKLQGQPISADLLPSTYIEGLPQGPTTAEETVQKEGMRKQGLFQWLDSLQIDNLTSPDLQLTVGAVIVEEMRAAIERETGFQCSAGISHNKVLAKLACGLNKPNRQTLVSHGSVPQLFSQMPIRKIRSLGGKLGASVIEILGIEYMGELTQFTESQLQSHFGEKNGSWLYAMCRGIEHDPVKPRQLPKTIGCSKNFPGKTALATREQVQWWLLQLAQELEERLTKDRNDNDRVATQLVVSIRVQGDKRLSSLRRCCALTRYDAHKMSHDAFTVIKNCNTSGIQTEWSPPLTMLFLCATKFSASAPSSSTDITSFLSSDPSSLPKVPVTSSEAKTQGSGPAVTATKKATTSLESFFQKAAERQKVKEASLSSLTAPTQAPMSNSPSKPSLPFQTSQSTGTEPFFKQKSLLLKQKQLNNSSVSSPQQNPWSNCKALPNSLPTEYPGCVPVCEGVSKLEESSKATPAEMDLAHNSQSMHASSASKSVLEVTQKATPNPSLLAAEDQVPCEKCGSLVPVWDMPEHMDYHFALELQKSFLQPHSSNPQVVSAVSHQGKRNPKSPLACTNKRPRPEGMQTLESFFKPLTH
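Pol eta (10 nM) was preincubated with compounds for 15 min at room temperature, after which fluorescent replication substrate (50 nM final) was added to start the reaction. Fluorescence was read kinetically at 0 and 10 min.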
POLK inh = qHTS for Inhibitors of Polymerase Kappa | DNA polymerase kappa (Homo sapiens), Q9UBT6 | purified Pol kappa, fluorescent DNA synthesis assay, 10 min | Potency, µM (titrated, usually from 107 µM), for inactives: top-dose activity, negative = inhibition, hits mostly inhibitors | 400,000 tested, 0.53% active; also: % is scaled to controls: 0 for no effect and ±100 for the full control effect
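50 nM final substrate added after 15 min RT preincubation of 10 nM Pol kappa with compound; fluorescence read at 0 and 10 min.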
POLB inh = qHTS Assay for Inhibitors of DNA Polymerase Beta; 340,000 tested, 1.3% active; Pol beta primer extension/strand displacement, fluorescence kinetic; Potency, µM (titrated, usually from 114 µM), inactives show at the highest dose activity change, negative = inhibition, actives largely listed as inhibitors; P06746; also: % is scaled to controls: 0 for no effect and ±100 for the full control effect
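Pol beta (10 nM) and compounds were preincubated 15 min at room temperature, then 50 nM substrate (final) started primer extension/strand displacement. Reads were taken at 0 and 10 min; concentration-response data were fitted to a four-parameter Hill equation.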
The depositor's hits bear a star; ? = inconclusive; · = no result shown; ! = repeats disagree; [ ] = another dose, or the depositor's remark. Compounds with a hit are over-represented: about 2.4% of the library has one in this group of screens. Calls follow the shape of the dose curve; as a rule, active = well fitted curve in the direction sought with a large enough effect; inconclusive = small, poorly fitted or top-dose-only effect, or another doubt; inactive = no such curve, though single readings can be large; an effect the other way counts as inactive or inconclusive. Potency is read from the fitted curve at half-maximal effect.

SMILES	POLI inh	WRN helicase inh	FEN1 inh	Pol eta inh	POLK inh	POLB inh
COc1cccc(CN(C)CC(=O)NC(=O)NCc2ccco2)c1	35µM*	-31%[57.1 µM]	-14%	18µM*	?	16µM*
O=C(O)c1ccc(CSCc2ccccc2)o1	·	2%	·	-1%	·	·
O=C(CN1CCN(S(=O)(=O)c2ccc(F)cc2)CC1)c1ccc(O)c(O)c1	51%	-3%	-3%	-6%	-12%	-30%
CN(C)c1ccc(CC2C(=O)Nc3ccccc32)cc1 (configuration not stated)	25µM*	-19%	-4%	-19%	-12%	-5%
O=C(NC1CCCC1)c1ccc2nc(-c3ccco3)c(-c3ccco3)nc2c1	?	40µM*	?	3.5µM*	22µM*	50µM*
COc1cccc(-n2nnnc2S(C)(=O)=O)c1	14%	50µM*	-12%	-4%	-16%	8%
CCCc1cc(=O)[nH]c(SCC(=O)Nc2c(C)cccc2C)n1	?	0%	7%	-2%	-5%	1%
C[C@H](NC(=O)OC(C)(C)C)C(=O)c1ccco1	20%	·	-12%	·	-14%	·
Cc1ccc(C)c(NC(=O)CSc2nnc(CNC(=O)c3ccccc3)n2-c2ccccc2)c1	12%	·	14%	-9%	-10%	-9%
Cc1ccc(C(=O)c2oc3ccccc3c2NC(=O)c2nc(S(C)(=O)=O)ncc2Cl)cc1F	-15%	·	-2%	-13%	0%	?
Cc1ccc(NC(=O)CSc2nc(-c3ccc(C(C)(C)C)cc3)nc3cc(=O)[nH]n23)cc1C	4%	·	18%	-8%	-10%	?
O=S(=O)(O)c1cc(O)c2c(N=Nc3ccc(Nc4ccccc4)c4c(S(=O)(=O)O)cccc34)cc(S(=O)(=O)O)cc2c1	·	·	·	·	3.2µM*	·
N#Cc1c(Cl)nc(N/N=C/c2ccccc2)c(Cl)c1Cl	3%	-9%	-7%	-14%	-5%	20µM*
Cc1ccccc1-c1noc(-c2nnn(-c3ccccc3C)c2N)n1	26%	·	7%	-4%	11%	3%
Cc1cnc2ccc3ccccc3c2c1C	26%	·	?	·	0%	·
O=P1(O)OP(=O)(O)OP(=O)(O)O1.[Al]	·	·	·	·	17%[60.1 µM]	·
C(=C\c1ccnc2ccccc12)/c1cc2c3c(c1)CCCN3CCC2	-12%	·	-16%	·	-11%	·
CCOP(=O)(c1ccccc1)C1(C#N)CC1 (configuration not stated)	33%	7%	-6%	-5%	-2%	44%
O=C(Nc1cccc(Cl)c1)c1cccc(N2C(=O)C3CC=CCC3C2=O)c1 (configuration not stated)	?	-24%	2%	-21%	-18%	16µM*
Cc1ccc(CSc2nc3ccc(NC(=O)C(C)C)cc3s2)cc1	18%	·	16%	-6%	-12%	3%
Cc1cc([N+](=O)[O-])c(C)cc1-c1ccc(/C=N/n2cnnc2)o1	26%	5%	3%	?	9%	23%
C=C/C(C)=C/C[C@H]1C(=C)CCC2[C@](C)(C(=O)O)CCC[C@@]21C (some centres not stated)	?	-19%	-2%	8.9µM*	?	·
O=[N+]([O-])c1ccc(Nc2nc(Cl)nc(NCCO)n2)cc1	7%	-8%	2%	5%	-4%	3%
